Experimental data published in PubChem BioAssay (Tox21).
Records with an inconclusive call do not appear. Entries that show only a call come without a potency. Where a structure was tested more than once in an assay, its records may differ in their call. The source made the active and inactive calls. Unless noted, calls follow the shape of the full dose curve.

Key:
[1] = qHTS assay to identify small molecule agonists of the sonic hedgehog signaling (Shh) pathway (AID 1259368);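 also: NIH/3T3-derived 3T3Gli1-Luc cells carrying a stable Gli1-driven firefly luciferase reporter; series mostly up to about 92 µM; nearly all actives have a fitted effect of over 15% in size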
Summary of the method: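 Quantitative high-throughput format using a Gli1-driven firefly luciferase reporter line derived from NIH/3T3 cells. After a 24 hr compound treatment at 37 C and 5% CO2, luminescence reported Gli1 response element activity.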

[2] = qHTS assay to identify small molecule antagonists of the sonic hedgehog signaling (Shh) pathway (AID 1259369); also: nearly all actives have a fitted effect of over 45% in size
Summary of the method: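 Stable Gli1-Luc reporter NIH/3T3 clone; quantitative HTS in stimulated mode with conditioned medium. Luminescence measured after 24hr compound treatment at 37 C.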

[3] = qHTS assay to identify small molecule agonists of the androgen receptor (AR) signaling pathway in the presence of an antagonist - cell viability counter screen (AID 1259379; active = well fitted curve in the direction sought with a large enough effect in the repeat runs; an effect the other way counts as inactive or inconclusive;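 also: MDA-kb2 human breast cancer cells carrying an MMTV luciferase reporter; series mostly up to about 92 µM; nearly all actives have a fitted effect of over 25% in size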)
Summary of the method: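 Nilutamide-containing (3.0uM final) MDA-kb2 cultures, 3,000 cells/well, were treated with compounds across 15 concentrations. After 16 hr at 37C with no CO2, cell viability was determined by CellTiter-Fluor fluorescence in the luciferase assay wells.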

[4] = qHTS assay to identify small molecule agonists of the estrogen receptor beta (ER-beta) signaling pathway - cell viability counter screen (AID 1259380; active = well fitted curve in the direction sought with a large enough effect in the repeat runs; an effect the other way counts as inactive or inconclusive; also: nearly all actives have a fitted effect of over 30% in size)
Summary of the method: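 Steps: plate ER-beta-UAS-bla HEK293T cells, rest 6 hr; add compounds in DMSO; incubate 16 hr at 37C, 5% CO2; add FRET substrate 2 hr; add CellTiter-Glo, wait 30 min at room temperature; read luminescence.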

[5] = qHTS assay to identify small molecule antagonists of the estrogen receptor beta (ER-beta) signaling pathway - cell viability counter screen (AID 1259382; active = well fitted curve in the direction sought with a large enough effect in the repeat runs; an effect the other way counts as inactive or inconclusive; also: series mostly up to about 92 µM; nearly all actives have a fitted effect of over 55% in size)
Summary of the method: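 Viability is scored by CellTiter-Glo luminescence (30 min, room temperature) in ER-beta-UAS-bla HEK293T wells already read for reporter fluorescence. Compound exposure lasts 16 hr at 37C alongside 1nM 17-beta-estradiol in charcoal-stripped serum medium.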

[6] = target: Estrogen receptor (Homo sapiens) (UniProt P03372); assay: qHTS assay to identify small molecule agonists of the estrogen receptor alpha (ER-alpha) signaling pathway in the presence of an antagonist (AID 1259383); also: nearly all actives have a fitted effect of over 15% in size; also: potency is read from the fitted curve at half-maximal effect; as to activation: top concentration of the series differs between compounds
Summary of the method: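 Readout was ERE-driven luciferase luminescence in VM7Luc4E2 cells, which express full-length ER-alpha endogenously. Compounds were tested at 15 concentrations for 22hr alongside 10.0nM ICI-182,780 (final concentration).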

[7] = qHTS assay to identify small molecule agonists or antagonists of the thyroid stimulating hormone receptor (TSHR) signaling pathway - wild type cell line counter screen (AID 1259384)
Summary of the method: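 Wild-type Hek293 cells, 800/well, 18 h at 37C, then compound with Ro20-1724 for 30 min RT. cAMP by HTRF (cAMP-d2/anti-cAMP cryptate), 1 h RT, fluorescence read. 15 concentrations, triplicates.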

[8] = target: Androgen receptor (Homo sapiens) (UniProt P10275); assay: qHTS assay to identify small molecule agonists of the androgen receptor (AR) signaling pathway in the presence of an antagonist (AID 1259381); also: nearly all actives have a fitted effect of over 15% in size
Summary of the method: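 Reporter-gene luminescence from MDA-kb2 cells exposed 16hr at 37C (0% CO2) to 15-point compound titrations with 3.0uM final nilutamide as AR antagonist.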

[9] = target: Estrogen receptor beta (Homo sapiens) (UniProt Q92731); assay: qHTS assay to identify small molecule agonists of the estrogen receptor beta (ER-beta) signaling pathway (AID 1259377; active = well fitted activation curve with a large enough effect in the signal ratio in the repeat runs, not every such curve was filed as active; the % refers to the signal ratio)
Summary of the method: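 ER-beta-UAS-bla HEK293T (GripTite) cells carrying a UAS-driven beta-lactamase reporter, in medium with 2% charcoal-stripped FBS, were exposed to compounds for 16 hr at 37C; LiveBLAzer B/G FRET substrate was then added and fluorescence read after 2 hours at room temperature.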

[10] = target: Estrogen receptor beta (Homo sapiens) (UniProt Q92731); assay: qHTS assay to identify small molecule antagonists of the estrogen receptor beta (ER-beta) signaling pathway (AID 1259378; active = well fitted inhibition curve with a large enough effect in the signal ratio in the repeat runs, not every such curve was filed as active; the % refers to the signal ratio)
Summary of the method: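 ER-beta-UAS-bla HEK293T cells in 2% charcoal-stripped FBS medium treated with compound plus 1nM final 17-beta-estradiol for 16 hr at 37C. Beta-lactamase reporter read by FRET substrate fluorescence after 2 hours at room temperature.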

Estrogen receptor (Homo sapiens), sequence (P03372 whole entry, looked up): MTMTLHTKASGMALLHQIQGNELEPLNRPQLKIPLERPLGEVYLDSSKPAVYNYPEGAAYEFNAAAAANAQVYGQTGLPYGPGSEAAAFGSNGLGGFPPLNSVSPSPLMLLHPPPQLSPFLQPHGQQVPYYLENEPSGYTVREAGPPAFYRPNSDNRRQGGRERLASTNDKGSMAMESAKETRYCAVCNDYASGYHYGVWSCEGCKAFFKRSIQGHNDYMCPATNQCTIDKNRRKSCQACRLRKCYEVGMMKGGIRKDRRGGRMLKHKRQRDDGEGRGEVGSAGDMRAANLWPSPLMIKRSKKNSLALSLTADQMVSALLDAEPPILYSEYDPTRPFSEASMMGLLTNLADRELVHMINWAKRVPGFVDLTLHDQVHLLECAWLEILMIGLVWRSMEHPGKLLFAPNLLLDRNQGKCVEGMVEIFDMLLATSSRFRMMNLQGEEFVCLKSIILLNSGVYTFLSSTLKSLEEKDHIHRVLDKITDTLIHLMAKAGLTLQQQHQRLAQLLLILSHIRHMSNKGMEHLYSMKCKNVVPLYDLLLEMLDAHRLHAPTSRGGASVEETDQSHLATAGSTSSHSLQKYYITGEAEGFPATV
Estrogen receptor beta (Homo sapiens), sequence (Q92731 whole entry, looked up): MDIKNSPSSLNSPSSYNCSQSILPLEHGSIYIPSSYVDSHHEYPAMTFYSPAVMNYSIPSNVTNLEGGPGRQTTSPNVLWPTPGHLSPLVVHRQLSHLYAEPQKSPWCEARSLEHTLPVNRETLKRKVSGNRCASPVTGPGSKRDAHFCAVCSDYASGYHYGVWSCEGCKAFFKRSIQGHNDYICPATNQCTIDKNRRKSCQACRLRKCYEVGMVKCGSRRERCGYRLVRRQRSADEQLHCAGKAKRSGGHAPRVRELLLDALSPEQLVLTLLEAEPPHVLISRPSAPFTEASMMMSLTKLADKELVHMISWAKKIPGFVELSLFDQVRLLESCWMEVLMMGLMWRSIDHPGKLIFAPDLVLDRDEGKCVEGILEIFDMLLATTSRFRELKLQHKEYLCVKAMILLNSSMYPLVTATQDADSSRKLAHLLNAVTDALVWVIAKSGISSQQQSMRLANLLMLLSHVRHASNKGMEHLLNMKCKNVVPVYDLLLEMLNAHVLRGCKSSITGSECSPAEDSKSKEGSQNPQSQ
Androgen receptor (Homo sapiens), sequence (P10275 whole entry, looked up): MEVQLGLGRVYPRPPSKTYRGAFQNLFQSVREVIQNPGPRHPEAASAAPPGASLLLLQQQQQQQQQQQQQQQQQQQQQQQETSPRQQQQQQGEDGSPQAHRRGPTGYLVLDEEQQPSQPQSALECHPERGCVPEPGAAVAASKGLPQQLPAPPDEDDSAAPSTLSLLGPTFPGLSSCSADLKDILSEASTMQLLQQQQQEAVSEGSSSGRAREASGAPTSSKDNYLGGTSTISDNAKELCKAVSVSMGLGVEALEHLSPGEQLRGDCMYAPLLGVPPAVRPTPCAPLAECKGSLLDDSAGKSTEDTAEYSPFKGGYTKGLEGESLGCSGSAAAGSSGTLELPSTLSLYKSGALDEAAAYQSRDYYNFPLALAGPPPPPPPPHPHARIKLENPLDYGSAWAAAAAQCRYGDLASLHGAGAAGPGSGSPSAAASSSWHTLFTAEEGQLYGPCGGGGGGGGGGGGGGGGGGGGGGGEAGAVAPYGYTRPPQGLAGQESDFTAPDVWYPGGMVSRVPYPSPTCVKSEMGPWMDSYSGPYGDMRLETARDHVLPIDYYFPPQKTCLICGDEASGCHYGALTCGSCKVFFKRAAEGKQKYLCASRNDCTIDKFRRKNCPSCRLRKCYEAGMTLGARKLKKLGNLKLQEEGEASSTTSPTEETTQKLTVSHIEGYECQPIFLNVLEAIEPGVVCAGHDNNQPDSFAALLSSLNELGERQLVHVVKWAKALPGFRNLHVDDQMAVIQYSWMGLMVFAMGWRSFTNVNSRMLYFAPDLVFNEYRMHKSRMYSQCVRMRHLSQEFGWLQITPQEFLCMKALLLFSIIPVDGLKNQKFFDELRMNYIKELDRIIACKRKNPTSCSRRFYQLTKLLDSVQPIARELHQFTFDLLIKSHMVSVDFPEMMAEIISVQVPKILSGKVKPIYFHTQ

Structure (SMILES) | outcome [1] | Potency [2] | Potency [3] | Potency [4] | outcome [5] | Potency [6] | outcome [7] | Potency [8] | Potency [9] | Potency [10]
CCCCCCO | inactive | inactive | inactive | inactive | inactive | inactive | inactive |  |  | 
CC1(C)S[C@@H]2[C@H](NC(=O)COc3ccccc3)C(=O)N2[C@H]1C(=O)O | inactive | inactive | inactive | inactive | inactive | inactive | inactive |  |  | 
CC(C)OC(=O)COc1ccc(Cl)cc1Cl | inactive | inactive | inactive | inactive | inactive | inactive | inactive |  |  | 
CCCCCCC=O | inactive | inactive | inactive | inactive | inactive | inactive | inactive |  |  | 
COC(=O)c1cccnc1 | inactive | inactive | inactive | inactive | inactive |  | inactive | inactive |  | 
COCCCN | inactive | inactive | inactive | inactive | inactive | inactive | inactive |  |  | 
O=C(O)c1ccccc1C(=O)O | inactive | inactive | inactive | inactive | inactive | inactive | inactive |  |  | 
O=C(O)c1ccc(C(=O)O)c(C(=O)O)c1 | inactive | inactive | inactive | inactive | inactive | inactive | inactive | inactive |  | 
CC1(C)NC(=O)NC1=O | inactive | inactive | inactive | inactive | inactive | inactive | inactive |  |  | 
CC(C)=CCl | inactive | inactive | inactive | inactive | inactive | inactive | inactive |  |  | 
O=C1CCCC1 | inactive |  | inactive | inactive | inactive | inactive |  |  | inactive | inactive
CNC(=O)Oc1ccc2c(c1)[C@]1(C)CCN(C)[C@@H]1N2C | inactive | inactive | inactive | inactive | inactive | inactive | inactive |  |  | 
O=S(=O)(O)c1ccccc1 | inactive | inactive | inactive | inactive | inactive |  | inactive |  |  | 
CC(C)CCCCCCCOC(=O)CCCCC(=O)OCCCCCCCC(C)C | inactive | inactive | inactive | inactive | inactive |  | inactive |  |  | 
Cc1ccc2ncccc2c1 | inactive | inactive | inactive | inactive | inactive | inactive | inactive |  |  | 
NC(=S)NNC(N)=S | inactive | inactive | inactive | inactive | inactive |  | inactive |  |  | 
COc1ccc(OC)cc1 | inactive | inactive | inactive | inactive | inactive | inactive | inactive |  |  | 

Structure (SMILES) | outcome [1] | Potency [2] | Potency [3] | Potency [4] | outcome [5] | Potency [6] | outcome [7] | Potency [8] | Potency [9] | Potency [10]
O=C(OCC1CCC2OC2C1)C1CCC2OC2C1 (stereo not given) | inactive | inactive | inactive | inactive | inactive | inactive | inactive |  |  | 
COC(=O)CCCC(=O)OC | inactive | inactive | inactive | inactive | inactive |  | inactive |  |  | 
COc1cc(OC)c(C(=O)CCCN2CCCC2)c(OC)c1 | inactive | inactive | inactive | inactive | inactive |  | inactive | inactive |  | 
CCCCCCCC=O | inactive | inactive | inactive | inactive | inactive | inactive |  |  |  | 
CC(C)(Oc1ccc(CCNC(=O)c2ccc(Cl)cc2)cc1)C(=O)O | inactive | inactive | inactive | inactive | inactive | inactive | inactive |  |  | 
C=C(C)CNCC | inactive | inactive | inactive | inactive | inactive |  | inactive |  |  | 
O=C(O)c1cc2ccccc2cc1O | inactive | inactive | inactive | inactive | inactive | inactive | inactive | inactive |  | 
CC(O)CC(C)(C)O (stereo not given) | inactive | inactive | inactive | inactive | inactive |  |  |  |  | 
CC1(C)CC(N)CC(C)(CN)C1 (stereo not given) | inactive | inactive | inactive | inactive | inactive | 13.9 µM (active) and inactive | inactive |  |  | 
C=CC(=O)OCCC(=O)O | inactive | inactive | inactive | inactive | inactive | inactive | inactive |  |  | 
CC(=O)CCC=C(C)C | inactive | inactive | inactive | inactive | inactive | inactive | inactive |  |  | 
Nc1nc(N)nc(-c2ccccc2)n1 | inactive |  | inactive | inactive | inactive | inactive | inactive |  | inactive | inactive
CC(C)c1cccc(C(C)C)c1 | inactive | inactive | inactive | inactive | inactive | inactive | inactive |  |  | 
CCOCC(=O)O | inactive | inactive | inactive | inactive | inactive | inactive | inactive |  |  | 
CCCOC(=O)c1ccccc1 | inactive | inactive | inactive | inactive | inactive |  | inactive |  |  | 
OC1C(O)C(O)C(O)C(O)C1O (stereo not given) | inactive | inactive | inactive | inactive | inactive | inactive | inactive |  |  | 
